From PubChem BioAssay (NCATS) come the findings set out here.

Assay [1] concerns the target Cytochrome P450 1A2 (Homo sapiens) (UniProt P05177). In words: p450-cyp1a2 (AID 410; calls by dose curve; also: potency is read from the fitted curve at half-maximal effect;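 as to activity change, negative = inhibition: -100% = full effect of reference inhibitor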). The method in brief: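 Human CYP1A2 (20nM) demethylated Luciferin-ME at its Km (100uM) in 100mM KPO4. After 10 min compound preincubation, NADPH regeneration ran the reaction 60 min at room temperature. Luciferin was read by luminescence, normalized to 57 uM furafylline.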
The target of assay [2] is Glucocorticoid receptor (Homo sapiens) (UniProt P04150). The experiment in a line: GR-GFP Redistribution (AID 450;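 active = compounds whose dose series gives a full or clear partial fitted curve of increased nuclear translocation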; also: potency is read from the fitted curve at half-maximal effect). Particulars: U2OS GR-GFP nuclear translocation, laser cytometry, 2 h.
Assay [3] shares this target. The experiment in a line: GR-EFC Redistribution (AID 451; calls by dose curve; also: potency is read from the fitted curve at half-maximal effect). The note with it: CHO-K1 GR-EFC translocation, beta-gal luminescence, 2 h. The method in brief: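 CHO-K1 cells stably expressing nuclear-localized β-gal enzyme acceptor and GR fused C-terminally to the enzyme donor fragment; ligand-driven nuclear translocation restores β-gal by complementation. Compounds titrated up to 46 uM final, 2 h at 37 °C; luminescence read.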

Assay [4] has as its target Mitogen-activated protein kinase 10 (Mus musculus) (UniProt Q61831). In words: JNK3 AlphaScreen Assay (AID 530; active = well fitted curve in either direction with a large enough effect, not every such curve was filed as active;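 also: kinase came from lysate of stimulated human HepG2 cells; signal reports phosphorylation of biotinylated GST-cJun 1-79 at Ser73 with 10 µM ATP; % is scaled to controls: 0 for no effect and ±100 for the full control effect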). The method in brief:
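JNK3 came from HepG2 lysates pre-activated with IL-1beta and TNF-alpha and phosphorylated biotinylated GST-cJun (1-79) at 10 uM ATP, pH 7.6, room temperature. Compounds were titrated. AlphaScreen signal used anti-phospho-cJun (Ser73) antibody.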
Background: Alpha assays give light when donor and acceptor beads are brought close together.

Assay [5] concerns the target 3',5'-cyclic-AMP phosphodiesterase 4B (Homo sapiens) (UniProt Q07343). The experiment in a line: qHTS Assay for Inhibitors of PDE-IV (AID 607; active = well fitted activation curve with a large enough effect in the main read-out, with a control signal flat, not every such curve was filed as active; also: % of control where 0% means no effect). An outline of the steps:
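ACTOne HEK293 cells carry a modified cAMP-gated CNG channel and express endogenous PDE4; plated 1000 cells/well, compounds up to 22.9 uM final. Membrane-potential dye fluorescence (ex 535/em 590) was read; parental cells received 10 uM forskolin + 100 uM RO 20-1724.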
On the technique in general: In qHTS, concentration-response curves come from the screen itself.

Assay [6] can be described thus: qHTS Assay for Lipid Storage Modulators (AID 1519; calls by dose curve). The note with it: Drosophila S3 cells, BODIPY lipid droplet/cell ratio, laser cytometry, cells loaded with oleic acid. An outline of the steps:
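Cells seeded at 5,000 per well were treated with compounds over a concentration series and loaded with oleic acid (400 uM, as added). Lipid droplet fluorescence (488 nm excitation, 500-530 nm channel) was read by laser-scanning cytometry and normalized to 20 uM Triacsin C.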

The target in assay [7] is DNA dC->dU-editing enzyme APOBEC-3G (Homo sapiens) (UniProt Q9HC16). The experiment in a line: qHTS for inhibitors of Vif-A3G interactions: Validation (AID 588379). Also: 0% is about no effect. An outline of the steps:
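HeLa cells stably expressing Vif and A3G-eYFP, 700 cells/well, incubated overnight at 37 deg C, then exposed to compound overnight at 37 deg C. Inhibition of Vif-mediated degradation read as increased yellow fluorescence (Ex 488/Em 500-530) by laser-scanning cytometry.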

The subject of assay [8] is Zika virus NS2B-NS3 protease. The experiment in a line: Primary screen GU AMC qHTS for Zika virus inhibitors (AID 1347154).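 Also: 0% = no-inhibitor control and -100% = no-enzyme control; nearly all actives have a fitted effect of over 70% in size.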 The method in brief:
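Unlinked Zika NS2B hydrophilic domain/NS3 protease domain noncovalent complex (25 nM final) in 10 mM Tris-HCl pH 8.0, 0.01% Tween 20, with AMC peptide substrate. Fluorescence (ex 340, em 450 nm) change over 15 min, room temperature; percent inhibition fitted to 4-parameter Hill equation.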

Assay [9] can be described thus: Primary qHTS for small molecule stabilizers of the endoplasmic reticulum resident proteome: Secreted ER Calcium Modulated Protein (SERCaMP) assay (AID 1508630). Also: % is scaled to controls: 0 for no effect and ±100 for the full control effect. The method in brief:
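GLuc-SERCaMP-expressing SH-SY5Y cells, pretreated 16 h with compound, are challenged with thapsigargin to empty ER calcium stores; after 4 h, coelenterazine is added directly to the medium and luminescence is imaged.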

The target in assay [10] is Ubiquitin carboxyl-terminal hydrolase 1 (Homo sapiens) (UniProt O94782). The experiment in a line: Inhibitors of USP1/UAF1: Pilot qHTS (AID 504865).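 Also: rhodamine fluorescence freed from ubiquitin-rhodamine substrate followed over time; top concentration of the series differs between compounds; % is scaled to controls: 0 for no effect and ±100 for the full control effect; nearly all actives have a fitted effect of over 35% in size.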 An outline of the steps: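 Kinetic fluorescence assay: 1nM USP1/UAF1, 15 min compound preincubation, then 150nM Ub-Rho; 480/540 nm.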
The nature of assay [11]: AP1 Signaling Pathway (AID 357; active = well fitted curve in either direction with a large enough effect, not every such curve was filed as active;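 also: ME-180 reporter cells stimulated with EGF at its EC50 level; % is scaled to controls: 0 for no effect and ±100 for the full control effect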). Particulars: ME-180 AP-1-bla reporter, EGF-induced, beta-lactamase ratio, 5 h. The method in brief:
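Read-out was the 460nm/530nm emission ratio (excitation 405nm) after CCF4 loading for 2.5 hours at room temperature. Cells carried an AP-1-driven beta-lactamase reporter, were stimulated with EC50 EGF plus compound for 5 hours, and AC50 values came from titrations.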

Assay [12] can be described thus: NFAT Signaling Pathway (AID 444; active = well fitted curve in either direction with a large enough effect, not every such curve was filed as active;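 also: carbachol stimulus at about its EC50 of 1 µM final; % is scaled to controls: 0 for no effect and ±100 for the full control effect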). The note with it: Jurkat NFAT-bla M1, carbachol, beta-lactamase ratio, 5 h. An outline of the steps: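 Jurkat cells carrying an NFAT-driven β-lactamase reporter and co-transfected muscarinic M1 receptor were treated with compound plus carbachol (1 uM final, an EC50 level) for 5 h at 37 °C. CCF4 loading followed for 1 h at RT; 460/530 nm ratio gave %activity.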

A short description of assay [13]: Stat Signaling Pathway (AID 446; active = well fitted curve in either direction with a large enough effect, not every such curve was filed as active). Particulars: ME-180 SIE beta-lactamase reporter, IL-6 stimulated, 5 h. An outline of the steps: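 ME-180 SIE-bla cells; overnight plating; cpd + IL-6 40 pM, 5 h, 37 C; LiveBLAzer 2.5 h RT; 460/530 nm emission ratio. Normalized to 300 pM IL-6 and 125 nM JAK inhibitor controls.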
For assay [14], the target named is Guanine nucleotide-binding protein G(i) subunit alpha-1 (Homo sapiens) (UniProt P63096). In words: qHTS Assay for Inhibitors of RGS12 GoLoco Motif Activity (Green Fluorophore) (AID 879).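 Also: 0% = labeled peptide with Gαi1 and full inhibition = labeled peptide alone without protein; negative values mean loss of peptide binding seen as reduced polarization.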 The method in brief: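 Fluorescence polarization assay: 50 nM Gαi1 with 10 nM FITC-labeled RGS12 GoLoco peptide in 10 mM Tris pH 7.5, 150 mM NaCl, 0.1 mM GDP, 0.05% NP40, 10 min at room temperature with compound.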

The nature of assay [15]: qHTS Assay for Identification of Small Molecule Agonists for Thrombopoietin (TPO) Signaling Pathway (AID 917). Also: % is scaled to controls: 0 for no effect and ±100 for the full control effect. The method in brief: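 We measured Glycoprotein IIb promoter–luciferase output in IL-3-starved Ba/F3 murine cells expressing the human TPO receptor after 24 hrs at 37 C with compounds and 26 pM TPO.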
Assay [16] addresses Pyruvate kinase (Leishmania mexicana) (UniProt Q27686). In words: qHTS Validation Assay for Inhibitors of Leishmania Mexicana Pyruvate Kinase (AID 945).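 Also: 0% = DMSO only neutral control wells.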 An outline of the steps: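 The enzyme is a highly purified E451W mutant of LmPYK used at 0.2 nM. It converts 0.5 mM PEP and 0.1 mM ADP over 1 h at room temperature; product ATP is quantified by luciferase luminescence relative to DMSO controls.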

For assay [17], the target named is Pyruvate kinase PKM (Homo sapiens) (UniProt P14618). In words: qHTS Assay for Activators of Human Muscle Pyruvate Kinase (AID 954; active = well fitted curve in the direction sought with a large enough effect, not every such curve was filed as active;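 also: 0% = uninhibited enzyme and -100% = no enzyme or full thiadiazolimine inhibition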). An outline of the steps:
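Luminescence from a luciferase ATP-detection/stop reagent reported PKM2 activity. Reactions contained 0.1 nM purified human enzyme, 0.5 mM PEP, 0.1 mM ADP and 7 mM MgCl2 at pH 7.2, run 1 h at RT.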

Assay [18] has as its target alpha-glucosidase (Oryza sativa, rice) (UniProt Q653V4). In words: Counterscreen for Glucocerebrosidase Inhibitors: qHTS Assay for Rice alpha-Glucosidase at pH 5.0 (AID 997).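 Also: 0% = full activity with enzyme and -100% = basal without enzyme.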 The method in brief: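 Rice alpha-glucosidase (4 nM final) with 400 uM 4-methylumbelliferyl-alpha-D-glucopyranoside in citrate buffer pH 5.0, 20 min at room temperature, stopped at pH 10; fluorescence 365/440 nm, compounds 0.7 nM–77 uM, AC50 from Hill fits.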

The mark [19] stands for this setting: measured here: cell count channel max response.
Where [20] appears, read: measured here: lipid channel max response.

Values joined by “and” are separate entries in the source; they are usually repeats but may differ in a detail not shown here. Equal entries are not always repeated. Results filed as inconclusive are left out. Active and inactive are the calls of the source. Unless noted, calls follow the shape of the dose curve; as a rule, active = well fitted curve in the direction sought with a large enough effect; inconclusive = small, poorly fitted or top-dose-only effect, or another doubt; inactive = no such curve, though single readings can be large; an effect the other way counts as inactive or inconclusive. Bounds are passed on as bounds.

Sequence of Cytochrome P450 1A2 (Homo sapiens) (P05177 whole entry, looked up): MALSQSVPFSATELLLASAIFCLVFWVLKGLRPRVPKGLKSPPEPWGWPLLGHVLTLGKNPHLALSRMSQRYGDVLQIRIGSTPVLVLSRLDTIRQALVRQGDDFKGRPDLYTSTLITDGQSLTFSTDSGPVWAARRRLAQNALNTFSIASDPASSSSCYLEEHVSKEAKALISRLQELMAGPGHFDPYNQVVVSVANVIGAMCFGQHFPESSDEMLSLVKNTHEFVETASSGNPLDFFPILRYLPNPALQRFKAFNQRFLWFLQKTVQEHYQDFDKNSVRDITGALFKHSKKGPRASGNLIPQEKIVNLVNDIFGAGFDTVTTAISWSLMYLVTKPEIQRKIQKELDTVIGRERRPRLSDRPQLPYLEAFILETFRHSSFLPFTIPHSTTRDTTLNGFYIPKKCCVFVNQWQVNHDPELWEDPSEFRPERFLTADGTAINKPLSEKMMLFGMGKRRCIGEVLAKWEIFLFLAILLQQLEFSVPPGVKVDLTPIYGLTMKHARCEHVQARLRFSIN
Sequence of Ubiquitin carboxyl-terminal hydrolase 1 (Homo sapiens) (O94782 whole entry, looked up): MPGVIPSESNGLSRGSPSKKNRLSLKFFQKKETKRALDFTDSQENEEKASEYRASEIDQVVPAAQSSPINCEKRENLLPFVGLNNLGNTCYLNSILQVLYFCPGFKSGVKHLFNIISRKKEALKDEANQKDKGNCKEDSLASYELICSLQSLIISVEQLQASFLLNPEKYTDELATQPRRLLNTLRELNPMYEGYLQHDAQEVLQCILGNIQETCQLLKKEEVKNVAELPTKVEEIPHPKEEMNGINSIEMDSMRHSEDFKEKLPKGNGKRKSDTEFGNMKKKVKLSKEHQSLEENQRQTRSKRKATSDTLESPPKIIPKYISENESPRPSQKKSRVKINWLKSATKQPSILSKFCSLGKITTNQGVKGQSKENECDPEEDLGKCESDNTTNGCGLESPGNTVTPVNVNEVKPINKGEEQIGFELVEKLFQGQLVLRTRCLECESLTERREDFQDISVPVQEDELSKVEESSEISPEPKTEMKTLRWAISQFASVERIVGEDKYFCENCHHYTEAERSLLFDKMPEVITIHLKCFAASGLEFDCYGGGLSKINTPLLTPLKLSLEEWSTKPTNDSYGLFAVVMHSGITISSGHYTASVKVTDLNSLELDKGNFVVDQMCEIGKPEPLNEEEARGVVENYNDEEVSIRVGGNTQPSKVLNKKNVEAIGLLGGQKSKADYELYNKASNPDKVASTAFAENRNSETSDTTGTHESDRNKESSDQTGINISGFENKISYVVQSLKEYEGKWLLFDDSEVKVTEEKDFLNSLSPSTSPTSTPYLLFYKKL
Sequence of Glucocorticoid receptor (Homo sapiens) (P04150 whole entry, looked up, the tested form may be a part): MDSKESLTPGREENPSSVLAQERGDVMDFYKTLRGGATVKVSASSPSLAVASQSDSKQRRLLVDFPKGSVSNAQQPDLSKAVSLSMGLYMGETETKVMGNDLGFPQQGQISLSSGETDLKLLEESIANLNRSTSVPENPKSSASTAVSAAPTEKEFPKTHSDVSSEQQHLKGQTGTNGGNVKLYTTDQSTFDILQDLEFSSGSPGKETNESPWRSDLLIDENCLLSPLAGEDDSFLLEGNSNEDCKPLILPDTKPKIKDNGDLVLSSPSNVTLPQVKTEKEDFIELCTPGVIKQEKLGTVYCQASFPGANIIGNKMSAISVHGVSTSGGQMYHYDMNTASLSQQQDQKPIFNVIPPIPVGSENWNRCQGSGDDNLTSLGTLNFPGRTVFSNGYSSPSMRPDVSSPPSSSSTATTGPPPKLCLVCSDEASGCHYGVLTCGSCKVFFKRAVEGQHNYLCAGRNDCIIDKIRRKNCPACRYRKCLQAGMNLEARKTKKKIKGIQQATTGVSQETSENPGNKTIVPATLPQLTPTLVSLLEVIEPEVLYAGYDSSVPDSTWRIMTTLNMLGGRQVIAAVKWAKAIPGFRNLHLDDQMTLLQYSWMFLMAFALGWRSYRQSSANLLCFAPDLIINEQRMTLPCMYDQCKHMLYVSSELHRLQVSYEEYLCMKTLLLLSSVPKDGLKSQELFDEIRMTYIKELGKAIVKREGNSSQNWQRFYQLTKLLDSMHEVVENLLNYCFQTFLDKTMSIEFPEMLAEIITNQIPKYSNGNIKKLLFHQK
Sequence of DNA dC->dU-editing enzyme APOBEC-3G (Homo sapiens) (Q9HC16 whole entry, looked up): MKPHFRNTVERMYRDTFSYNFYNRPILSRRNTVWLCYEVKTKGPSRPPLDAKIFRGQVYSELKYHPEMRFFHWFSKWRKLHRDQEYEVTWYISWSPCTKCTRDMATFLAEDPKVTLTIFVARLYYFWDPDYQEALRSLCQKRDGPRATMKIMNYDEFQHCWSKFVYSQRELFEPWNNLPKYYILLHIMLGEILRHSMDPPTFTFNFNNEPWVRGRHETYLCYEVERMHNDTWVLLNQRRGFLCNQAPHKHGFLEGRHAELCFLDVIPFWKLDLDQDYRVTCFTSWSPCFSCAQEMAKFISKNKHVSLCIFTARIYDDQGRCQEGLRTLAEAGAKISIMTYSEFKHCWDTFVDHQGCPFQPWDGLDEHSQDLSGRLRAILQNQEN
Sequence of 3',5'-cyclic-AMP phosphodiesterase 4B (Homo sapiens) (Q07343 whole entry, looked up): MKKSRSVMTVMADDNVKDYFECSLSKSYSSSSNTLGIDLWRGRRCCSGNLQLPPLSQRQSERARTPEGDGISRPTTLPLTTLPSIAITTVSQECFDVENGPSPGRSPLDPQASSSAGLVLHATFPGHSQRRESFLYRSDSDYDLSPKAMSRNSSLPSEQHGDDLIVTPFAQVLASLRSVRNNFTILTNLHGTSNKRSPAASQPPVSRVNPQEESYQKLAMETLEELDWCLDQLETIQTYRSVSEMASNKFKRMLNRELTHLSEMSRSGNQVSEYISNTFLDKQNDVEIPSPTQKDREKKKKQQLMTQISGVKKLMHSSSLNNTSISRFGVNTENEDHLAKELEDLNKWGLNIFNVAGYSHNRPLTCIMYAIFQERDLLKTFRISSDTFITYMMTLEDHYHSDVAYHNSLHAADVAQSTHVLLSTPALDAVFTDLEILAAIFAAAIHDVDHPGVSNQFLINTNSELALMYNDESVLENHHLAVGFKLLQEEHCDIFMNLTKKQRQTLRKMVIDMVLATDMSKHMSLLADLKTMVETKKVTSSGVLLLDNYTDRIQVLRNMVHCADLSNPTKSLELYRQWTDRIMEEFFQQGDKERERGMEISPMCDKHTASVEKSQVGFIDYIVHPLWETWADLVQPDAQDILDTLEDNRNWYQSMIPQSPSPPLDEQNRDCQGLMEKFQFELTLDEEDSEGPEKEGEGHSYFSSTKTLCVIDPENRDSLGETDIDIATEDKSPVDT
Sequence of Pyruvate kinase PKM (Homo sapiens) (P14618 whole entry, looked up): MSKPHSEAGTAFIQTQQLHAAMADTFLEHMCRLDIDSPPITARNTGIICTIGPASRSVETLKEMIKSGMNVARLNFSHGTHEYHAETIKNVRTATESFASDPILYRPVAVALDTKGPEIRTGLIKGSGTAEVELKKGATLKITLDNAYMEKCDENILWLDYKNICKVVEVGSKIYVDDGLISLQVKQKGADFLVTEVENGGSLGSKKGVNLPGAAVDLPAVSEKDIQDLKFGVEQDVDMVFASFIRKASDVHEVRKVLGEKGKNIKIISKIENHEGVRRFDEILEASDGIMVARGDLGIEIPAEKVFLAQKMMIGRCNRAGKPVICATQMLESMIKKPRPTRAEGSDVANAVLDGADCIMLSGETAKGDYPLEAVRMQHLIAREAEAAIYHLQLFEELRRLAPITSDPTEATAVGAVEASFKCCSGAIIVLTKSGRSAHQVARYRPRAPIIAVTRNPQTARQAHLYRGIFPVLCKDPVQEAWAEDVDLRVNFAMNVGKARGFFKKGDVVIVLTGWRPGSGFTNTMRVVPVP
Sequence of Guanine nucleotide-binding protein G(i) subunit alpha-1 (Homo sapiens) (P63096 whole entry, looked up): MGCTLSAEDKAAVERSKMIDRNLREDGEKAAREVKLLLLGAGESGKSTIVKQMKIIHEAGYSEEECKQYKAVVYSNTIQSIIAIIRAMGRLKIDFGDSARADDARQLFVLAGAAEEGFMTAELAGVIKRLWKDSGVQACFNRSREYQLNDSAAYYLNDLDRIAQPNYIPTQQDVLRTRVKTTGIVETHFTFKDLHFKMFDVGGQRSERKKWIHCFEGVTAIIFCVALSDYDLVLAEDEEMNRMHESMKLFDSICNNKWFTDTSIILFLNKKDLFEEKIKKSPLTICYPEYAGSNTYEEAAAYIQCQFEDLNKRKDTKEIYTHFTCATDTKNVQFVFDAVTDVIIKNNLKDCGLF
Sequence of Pyruvate kinase (Leishmania mexicana) (Q27686 2-499 E452W): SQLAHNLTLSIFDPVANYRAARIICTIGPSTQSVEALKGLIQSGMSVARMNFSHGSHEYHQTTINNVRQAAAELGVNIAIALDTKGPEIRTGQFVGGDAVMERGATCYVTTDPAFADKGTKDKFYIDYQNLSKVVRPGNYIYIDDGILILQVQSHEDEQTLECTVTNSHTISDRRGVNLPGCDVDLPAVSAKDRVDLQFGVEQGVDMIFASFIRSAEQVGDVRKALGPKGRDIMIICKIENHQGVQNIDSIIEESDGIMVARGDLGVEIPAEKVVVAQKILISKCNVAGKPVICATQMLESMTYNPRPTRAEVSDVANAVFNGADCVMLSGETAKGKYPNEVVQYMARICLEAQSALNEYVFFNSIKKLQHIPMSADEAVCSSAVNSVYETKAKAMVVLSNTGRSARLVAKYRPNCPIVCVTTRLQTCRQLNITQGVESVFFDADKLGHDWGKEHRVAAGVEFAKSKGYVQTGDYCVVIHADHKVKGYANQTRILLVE

Take `CC(=O)N1CCN(C)CC1`: the Potency is 31.6 µM (active) in [1], > 46 µM (inactive) in assay [2] and > 46 µM (inactive) in assay [3]. In addition, the Potency entry in [4], in [5], in assay [7], in [8] and in assay [9] was “inactive” in each case. In addition, the activity change, negative = inhibition in assay [6] (at 57.5 µM (top of the series)) was -3.74% (inactive). Besides, the max response is -2.52% in [6] (setting [19]) and -5.67% in assay [6] (setting [20]).

On to `C[C@@](N)(C(=O)O)c1ccc(P(=O)(O)O)cc1`, for which the Potency in [1] is 39.8 µM (active); in [2], > 46 µM (inactive); in [3] it was > 46 µM (inactive). The Potency entry in assay [4], in assay [10], in assay [7], in [8] and in assay [9] was “inactive” each time. Further, the activity change, negative = inhibition in assay [6] (at 57.5 µM (top of the series)) was -5.17% (inactive). For the same molecule, the max response in assay [6] (setting [19]) was 0.435%; in assay [6] (setting [20]), -4.21%.

Consider `COC(=O)[C@@H]1[C@@H]2C[C@H]3c4[nH]c5ccccc5c4CCN3C[C@@H]2CC[C@@H]1O`, for which the activity change, negative = inhibition in assay [11] (at 7.69 µM (top of the series)) is -0.0828% (inactive); in assay [11] (at 17.2 µM (top of the series)) it was 0.544% (inactive) and 5.73% (inactive) and 0.793% (inactive); in assay [12] (at 7.69 µM (top of the series)) it was -0.996% (inactive); in [12] (at 17.2 µM (top of the series)) it was -15% (inactive) and 0.703% (inactive) and 5.17% (inactive); in assay [6] (at 25.7 µM (top of the series)), 1.23% (inactive) and -2.04% (inactive) and -1.29% (inactive). For the same molecule, the activity, negative = inhibition was 0.353% (inactive) in assay [13] (at 7.69 µM (top of the series)); 5.5% (inactive) and -1.53% (inactive) and 0.108% (inactive) in [13] (at 17.2 µM (top of the series)). For the same molecule, the Potency result in [5], in assay [7], in assay [8] and in assay [9] was “inactive” throughout. Moreover, the max response in [6] (setting [19]) is -5.31% and -9.47% and 16%; in [6] (setting [20]), -5.26% and -13% and 13.4%.

For `N#Cc1cc2[nH]c(=O)c(=O)[nH]c2cc1[N+](=O)[O-]`, the Potency was 31.6 µM (active) in [1], > 46 µM (inactive) in assay [2] and > 46 µM (inactive) in assay [3]. The Potency result in assay [4], in [7], in assay [8] and in [9] was “inactive” each time. In addition, the activity change, negative = inhibition in assay [6] (at 57.5 µM (top of the series)) is 2.55% (inactive). In addition, the max response in assay [6] (setting [19]) was 12.9%; in [6] (setting [20]), 17.2%.

Take `CC(C)SC(=N)N`: the Potency entry in assay [1], in assay [4], in assay [5], in assay [10], in [7] and in [8] was “inactive” each time. Further, the Potency entry in assay [9] was “inactive”. In addition, the Potency in assay [2] and in [3] was > 46 µM (inactive) each time. For the same molecule, the activity change, negative = inhibition in assay [6] (at 57.5 µM (top of the series)) is -0.874% (inactive). Moreover, the max response in assay [6] (setting [19]) was 1.11%; in assay [6] (setting [20]), -3.81%.

As for `N[C@@H](CO)C(=O)O`, the figures for the activity change, negative = inhibition in assay [11] (at 38 µM (top of the series)), in assay [12] (at 38 µM (top of the series)) and in [6] (at 57.5 µM (top of the series)) were 6.64% (inactive), 1.99% (inactive) and -1.57% (inactive), respectively. For the same molecule, the Potency result in [1], in assay [4], in assay [5], in assay [15], in assay [16] and in assay [10] was “inactive” in each case. Also, the Potency entry in assay [7], in [8] and in [9] was “inactive” throughout. The activity, negative = inhibition in [13] (at 38 µM (top of the series)) was -12.9% (inactive). The Potency in assay [2] and in assay [3] was > 46 µM (inactive) in each case. Besides, the molecule was called inactive in assay [14], in [17] and in assay [18]. The max response is 0.892% in [6] (setting [19]) and -1.78% in assay [6] (setting [20]).

Take `CN1CCN(CCc2ccc(Cl)c(Cl)c2)CC1`: the Potency in [1] was 25.1 µM (active); in assay [2], > 46 µM (inactive); in [3], > 46 µM (inactive). The Potency result in assay [4], in assay [5], in assay [10], in assay [7], in assay [8] and in assay [9] was “inactive” in each case. Also, in [6] (at 57.5 µM (top of the series)), the activity change, negative = inhibition was -0.655% (inactive). Besides, the max response in assay [6] (setting [19]) is -14.6%; in [6] (setting [20]), -12.9%.
